From PubChem BioAssay come the findings set out here.

Assay [1] can be described thus: binders of probe aFSTL3 on microarray, primary screen, stem cell growth factor project, biochemical, small-molecule microarray, fluorescence 635/667 (AID 1064).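 Note: measures binding of the biotinylated anti-FSTL3 antibody to printed compounds.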 The conditions noted are these: higher = more signal.
Assay [2] can be described thus: binders from COS7 lysate, DM2A8 probe, primary screen, torsin A project, cell lysate, small-molecule microarray, fluorescence 635/667 (AID 1065). The conditions noted are these: higher = more signal, COS7 lysate expressing mutant human TOR1A.
Assay [3] in a line: binders of probe aFGF2 on microarray, primary screen, stem cell growth factor project, biochemical, small-molecule microarray, fluorescence 635/667 (AID 1067).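 Note: measures binding of biotinylated aFGF2 protein to printed compounds on slides; z-score merges feature fluorescence and signal-to-noise across triplicate slides.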 The note with it: higher = more signal.
Assay [4] in a line: binders of probe aFGF10 on microarray, primary screen, stem cell growth factor project, biochemical, small-molecule microarray, fluorescence 635/667 (AID 1071).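 Note: score merges 667 nm spot intensity and signal to noise from triplicate slides.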 The conditions noted are these: higher = more signal.
Assay [5] deals with Neurogenic locus notch homolog protein 2 (Homo sapiens) (UniProt Q04721). The assay can be described thus: Notch2 binders on small-molecule microarrays, primary screen, biochemical, small-molecule microarray, 635 nm fluorescence, stem cell growth factors (AID 1073). The note with it: Notch2 binding, higher = more signal.
Neurogenic locus notch homolog protein 2 (Homo sapiens), sequence (Q04721 whole entry, looked up, canonical isoform): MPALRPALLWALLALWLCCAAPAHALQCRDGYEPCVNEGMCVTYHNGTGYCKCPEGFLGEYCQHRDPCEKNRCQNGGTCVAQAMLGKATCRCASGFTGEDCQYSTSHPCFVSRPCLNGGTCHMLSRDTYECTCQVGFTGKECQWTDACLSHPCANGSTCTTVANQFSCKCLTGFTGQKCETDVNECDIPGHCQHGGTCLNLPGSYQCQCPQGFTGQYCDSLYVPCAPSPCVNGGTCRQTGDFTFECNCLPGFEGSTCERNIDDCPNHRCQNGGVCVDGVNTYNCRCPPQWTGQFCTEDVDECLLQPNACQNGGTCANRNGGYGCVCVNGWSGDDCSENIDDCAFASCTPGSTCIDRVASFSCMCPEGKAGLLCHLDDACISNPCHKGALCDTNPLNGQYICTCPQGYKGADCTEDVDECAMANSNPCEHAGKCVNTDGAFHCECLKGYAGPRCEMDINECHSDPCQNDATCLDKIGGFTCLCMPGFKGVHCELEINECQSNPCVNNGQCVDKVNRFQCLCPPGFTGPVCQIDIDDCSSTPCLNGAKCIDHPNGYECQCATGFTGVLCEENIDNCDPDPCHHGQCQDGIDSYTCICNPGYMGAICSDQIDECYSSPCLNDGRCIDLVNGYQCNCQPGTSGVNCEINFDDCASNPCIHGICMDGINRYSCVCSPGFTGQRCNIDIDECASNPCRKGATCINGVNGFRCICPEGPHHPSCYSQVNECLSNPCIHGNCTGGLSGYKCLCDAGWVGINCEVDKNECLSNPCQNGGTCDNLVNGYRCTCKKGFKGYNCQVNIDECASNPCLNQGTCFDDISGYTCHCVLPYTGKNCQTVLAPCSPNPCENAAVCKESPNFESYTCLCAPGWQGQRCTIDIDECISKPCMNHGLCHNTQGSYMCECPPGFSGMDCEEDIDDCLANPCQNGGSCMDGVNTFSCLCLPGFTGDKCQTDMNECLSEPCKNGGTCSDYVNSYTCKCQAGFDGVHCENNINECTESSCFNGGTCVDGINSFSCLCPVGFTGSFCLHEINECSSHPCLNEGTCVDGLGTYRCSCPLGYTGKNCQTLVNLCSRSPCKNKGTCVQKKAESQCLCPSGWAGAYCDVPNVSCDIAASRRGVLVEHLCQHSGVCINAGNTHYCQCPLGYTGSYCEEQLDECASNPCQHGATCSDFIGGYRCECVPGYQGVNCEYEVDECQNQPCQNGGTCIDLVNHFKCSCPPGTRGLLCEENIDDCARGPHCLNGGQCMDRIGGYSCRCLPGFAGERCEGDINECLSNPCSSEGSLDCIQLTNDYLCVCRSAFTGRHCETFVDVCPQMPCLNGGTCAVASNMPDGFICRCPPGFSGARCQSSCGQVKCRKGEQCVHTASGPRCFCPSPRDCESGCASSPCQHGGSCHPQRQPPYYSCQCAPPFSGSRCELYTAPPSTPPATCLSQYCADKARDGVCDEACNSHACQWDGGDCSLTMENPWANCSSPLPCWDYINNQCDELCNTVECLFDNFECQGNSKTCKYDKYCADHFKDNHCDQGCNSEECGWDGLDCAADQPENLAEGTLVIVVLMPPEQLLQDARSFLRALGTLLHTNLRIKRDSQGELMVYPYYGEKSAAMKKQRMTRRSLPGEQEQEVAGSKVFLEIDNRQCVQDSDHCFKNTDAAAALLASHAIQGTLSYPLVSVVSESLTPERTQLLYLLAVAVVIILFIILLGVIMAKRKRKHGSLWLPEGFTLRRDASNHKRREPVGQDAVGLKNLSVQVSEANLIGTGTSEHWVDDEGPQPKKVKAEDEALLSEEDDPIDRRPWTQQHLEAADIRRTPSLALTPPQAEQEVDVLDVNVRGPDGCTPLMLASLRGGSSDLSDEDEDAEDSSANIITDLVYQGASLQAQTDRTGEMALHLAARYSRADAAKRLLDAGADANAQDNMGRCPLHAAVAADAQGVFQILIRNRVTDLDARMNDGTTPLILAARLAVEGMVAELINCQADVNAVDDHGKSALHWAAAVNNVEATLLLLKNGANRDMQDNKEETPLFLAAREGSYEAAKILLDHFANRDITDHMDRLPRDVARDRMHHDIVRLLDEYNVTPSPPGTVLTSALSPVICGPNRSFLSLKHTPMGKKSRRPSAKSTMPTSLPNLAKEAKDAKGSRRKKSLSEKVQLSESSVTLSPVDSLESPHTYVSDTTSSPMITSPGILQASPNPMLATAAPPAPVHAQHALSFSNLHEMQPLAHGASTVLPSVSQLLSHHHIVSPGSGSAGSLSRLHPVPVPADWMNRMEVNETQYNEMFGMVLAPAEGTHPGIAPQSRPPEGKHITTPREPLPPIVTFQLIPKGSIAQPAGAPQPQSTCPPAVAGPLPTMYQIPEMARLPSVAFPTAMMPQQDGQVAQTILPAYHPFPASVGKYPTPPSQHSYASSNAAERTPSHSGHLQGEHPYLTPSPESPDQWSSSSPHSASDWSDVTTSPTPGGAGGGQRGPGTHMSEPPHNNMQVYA
Assay [6] deals with Pro-neuregulin-1, membrane-bound isoform (Homo sapiens) (UniProt Q02297). Put plainly: NRG1 binders on small-molecule microarrays, primary screen, psychiatric disease protein project, biochemical, small-molecule microarray, fluorescence 635/667 (AID 1075).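 Note: score combines 667 nm spot fluorescence with signal to noise.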 The note with it: NRG1 binding, 635 nm fluorescence, higher = more signal.
Pro-neuregulin-1, membrane-bound isoform (Homo sapiens), sequence (Q02297 whole entry, looked up, the tested form may be a part, canonical isoform): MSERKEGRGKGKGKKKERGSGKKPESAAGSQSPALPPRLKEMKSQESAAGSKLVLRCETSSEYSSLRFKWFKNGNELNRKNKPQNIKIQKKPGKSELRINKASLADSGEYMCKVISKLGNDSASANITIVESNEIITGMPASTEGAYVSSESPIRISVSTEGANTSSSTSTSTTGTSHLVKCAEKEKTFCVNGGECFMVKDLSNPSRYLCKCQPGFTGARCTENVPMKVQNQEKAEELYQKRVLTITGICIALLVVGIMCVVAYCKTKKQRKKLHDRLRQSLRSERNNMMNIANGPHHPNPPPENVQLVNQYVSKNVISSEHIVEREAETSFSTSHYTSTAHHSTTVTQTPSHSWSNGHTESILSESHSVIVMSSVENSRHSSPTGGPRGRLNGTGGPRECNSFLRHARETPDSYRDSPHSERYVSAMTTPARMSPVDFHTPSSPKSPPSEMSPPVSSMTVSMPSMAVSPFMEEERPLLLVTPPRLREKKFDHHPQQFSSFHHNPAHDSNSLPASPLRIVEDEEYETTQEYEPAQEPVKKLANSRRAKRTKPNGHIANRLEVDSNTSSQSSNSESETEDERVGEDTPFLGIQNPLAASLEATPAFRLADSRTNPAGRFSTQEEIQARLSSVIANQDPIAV
Assay [7] concerns Neuregulin-1 EGF-like domain. The assay can be described thus: binders of neuregulin-1 EGF-like domain, primary screen, biochemical, small-molecule microarray, 635 nm fluorescence (AID 1081).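 Note: binding of the protein to compounds printed on small-molecule microarray slides.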 The conditions noted are these: small-molecule microarray binding, higher = more signal.
Assay [8] can be described thus: FRG1 promoter luciferase signal modulators, primary screen, FRG1 inhibition for FSHD, cell-based, C2C12 myotubes, firefly/Renilla luciferase, luminescence (AID 1084). The conditions noted are these: higher = more signal, called active from +8 up or from −8 down.
A short description of assay [9]: binders of probe aFST on microarray, primary screen, stem cell growth factor project, biochemical, small-molecule microarray, fluorescence 635/667 (AID 1086).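 Note: score merges 667 nm fluorescence with signal-to-noise of each printed compound spot.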 The conditions noted are these: higher = more signal.
Assay [10] in a line: binders of probe aHhip on microarray, primary screen, stem cell growth factor project, biochemical, small-molecule microarray, fluorescence 635/667 (AID 1087).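 Note: score merges spot fluorescence at 667nm with spot signal to noise ratio.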 The conditions noted are these: higher = more signal.
The test system of assay [11] is PRMT1 (protein arginine N-methyltransferase 1). Put plainly: PRMT1 binders on small-molecule microarrays, primary screen, biochemical, small-molecule microarray, 635 nm fluorescence (AID 1088).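 Note: binding of Prmt1 protein to compounds spotted on small-molecule microarray slides.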 The conditions noted are these: small-molecule microarray binding, higher = more signal.
The nature of assay [12]: yeast growth modulation, basal conditions, primary screen, YJM789 clinical isolate, OD600, 24 h (AID 1089).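 Note: growth of clinical yeast isolate S. cerevisiae YJM 789 seeded 1000 cells per well; test concentration not given here.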 The note with it: S. cerevisiae YJM789 growth, higher = more signal, called active from +8 up or from −8 down.
Assay [13] can be described thus: fission yeast growth modulation, primary screen, strain 972, OD600, 24 h, no modulator (AID 1090).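 Note: basal condition with compound alone and no growth modifier present; test concentration not given here.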 The conditions noted are these: S. pombe 972 growth, higher = more signal, called active from +8 up or from −8 down.
Assay [14] is described as follows: S. cerevisiae growth modulation with rapamycin, primary screen, strain BY4716, OD600, 96 h (AID 1091). Note: test concentration not given here. The note with it: higher = more signal, called active from +8 up or from −8 down.
Assay [15] deals with Torsin-1A-interacting protein 2 (Homo sapiens) (UniProt Q8NFQ8). The assay can be described thus: LULL1 binders on small-molecule microarray, primary screen, cell lysate, human LULL1 lysate, 635/667 nm fluorescence (AID 1092).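 Note: probe is lysate of COS7 cells overexpressing human LULL1; score merges per-feature 667 nm fluorescence with signal-to-noise.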 The note with it: hLULL1 lysate binding, 635 nm fluorescence, higher = more signal.
Torsin-1A-interacting protein 2 (Homo sapiens), sequence (Q8NFQ8 whole entry, looked up): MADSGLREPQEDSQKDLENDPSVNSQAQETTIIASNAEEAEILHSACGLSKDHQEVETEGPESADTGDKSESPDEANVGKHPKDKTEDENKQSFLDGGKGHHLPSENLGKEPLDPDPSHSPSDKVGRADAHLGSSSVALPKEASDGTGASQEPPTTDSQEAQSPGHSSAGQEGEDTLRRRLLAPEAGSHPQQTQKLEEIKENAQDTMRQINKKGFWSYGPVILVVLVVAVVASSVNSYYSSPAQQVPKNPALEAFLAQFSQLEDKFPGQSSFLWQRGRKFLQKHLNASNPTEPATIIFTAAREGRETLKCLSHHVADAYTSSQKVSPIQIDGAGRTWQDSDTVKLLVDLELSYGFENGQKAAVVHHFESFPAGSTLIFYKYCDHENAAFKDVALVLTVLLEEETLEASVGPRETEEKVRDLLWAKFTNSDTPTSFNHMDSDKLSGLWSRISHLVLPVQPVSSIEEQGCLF
Assay [16] can be described thus: E. coli growth modulation, two-sided OD650, primary screen, E. coli filamentation project, strain DRC41, 24 h (AID 1093).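 Note: MC1000 strain lacking acrAB efflux and sulA so SOS filamentation is blocked; test concentration not given here.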 The conditions noted are these: OD650, 24 h, higher = more signal, called active from +8 up or from −8 down.
Assay [17] is described as follows: small-molecule microarray binders of probe aLefty2, primary screen, biochemical, biotinylated probe, 635/667 nm fluorescence (AID 1094).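 Note: score merges spot fluorescence near 667 nm with spot signal-to-noise ratio.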 The conditions noted are these: higher = more signal.
Assay [18] concerns Noggin (protein binding on small-molecule microarray). Put plainly: Noggin binders on small-molecule microarray, primary screen, biochemical, 635/667 nm fluorescence (AID 1095).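 Note: score merges 667 nm feature fluorescence with signal to noise over triplicate slides.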 The conditions noted are these: 635 nm fluorescence, higher = more signal.
The target in assay [19] is Neurogenic locus notch homolog protein 3 (Homo sapiens) (UniProt Q9UM47). Put plainly: NOTCH3 binders on small-molecule microarray, primary screen, biochemical, 635/667 nm fluorescence (AID 1096). The note with it: NOTCH3 binding, 635 nm fluorescence, higher = more signal.
Assay [20] in a line: small-molecule microarray binders of probe aEGFR, primary screen, biochemical, biotinylated probe, 635/667 nm fluorescence (AID 1097).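 Note: probe is a biotinylated anti-EGFR antibody binding compounds printed on slides; score combines fluorescence near 667 nm and signal to noise of each spot.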 The note with it: higher = more signal.

Activity calls are given as the source filed them.

For `O=C1CSC(c2cccc([N+](=O)[O-])c2)N1c1ccccc1` (stereo not given), the composite z-score in assay [1] was 0.315; in assay [2] it was -0.0123; in assay [3], -0.0161; in assay [4], 0.508; in assay [5], 0.839; in assay [6], 0.146. Moreover, the composite z-score is 0.979 in assay [7]; -0.0692 in assay [9]; -0.0994 in [10]; 0.0447 in [11]; 0.517 in assay [15]; -0.0163 in assay [17]. In addition, the composite z-score in assay [18] is 0.36; in assay [19], 0.201; in assay [20], 0.0093. For the same compound, the z-score was -0.239 (inactive) in [8]; -0.0876 (inactive) in assay [12]; 0.616 (inactive) in assay [13]; 1.09 (inactive) in assay [14]; 0.666 (inactive) in assay [16].
Take `CN(C)CCCC[C@@H]1NC(=O)[C@H]2C[C@@H](C(=O)NCCCCCCNC(=O)CS)[C@@H](c3ccc(O)cc3)N2C1=O`: the composite z-score in assay [1] is 0.0462; in assay [2], 0.576; in assay [3], -0.116; in assay [4], 0.165; in assay [5], -0.549; in assay [6], 0.848. The composite z-score in assay [7] is 1.11; in [9], -0.337; in assay [10] it was -0.125; in [11], 1.17; in assay [15], 3.31; in [17], -0.0785. Moreover, the composite z-score in assay [18] is 1.58; in assay [19], 0.196; in assay [20], -0.173. For the same compound, the z-score in assay [8] is 1.15 (inactive); in assay [12], -1.22 (inactive); in assay [13], -0.225 (inactive); in [14], -0.342 (inactive); in assay [16], 0.937 (inactive).
As for `Cc1ccccc1C(O)C1C=CC2C(=O)N(Cc3ccccc3)C(=O)C2N1n1cnnc1` (stereo not given), the composite z-score was -0.281 in [1]; 0.34 in assay [2]; -0.0085 in [3]; 0.304 in assay [4]; 1.02 in [5]; 1.03 in [6]. Further, the composite z-score was determined as 0.92 in [7]; 0.475 in assay [9]; 0.0053 in assay [10]; 0.601 in assay [11]; 2.38 in [15]; 0.0873 in assay [17]. The composite z-score in assay [18] amounted to 0.162; in assay [19], 1.05; in assay [20], 0.045. Besides, the z-score was 0.253 (inactive) in [8]; -1.26 (inactive) in [12]; 0.658 (inactive) in [13]; -0.796 (inactive) in assay [14]; -0.0518 (inactive) in [16].
Consider `Cc1ccc(C(C)CC(O)C2C=CC3C(=O)N(Cc4ccccc4)C(=O)C3N2n2cnnc2)o1` (stereo not given), for which the composite z-score was found to be 1.67 in assay [1]; 0.46 in [2]; 0.522 in assay [3]; 0.703 in assay [4]; 1.29 in assay [5]; 0.907 in assay [6]. The composite z-score amounted to 1.44 in assay [7]; 2.16 in [9]; 0.488 in [10]; 1.49 in [11]; 2.51 in assay [15]; 1.1 in [17]. Moreover, the composite z-score was determined as 0.0433 in assay [18], 1.09 in [19] and 0.778 in assay [20]. The z-score in [8] was 0.386 (inactive); in assay [12] it was -3.19 (inactive); in assay [13] it was -2.84 (inactive); in [14], -0.829 (inactive); in assay [16], -1.56 (inactive).
Regarding `O=C1O[C@H](c2ccccc2)[C@H](c2ccccc2)N2[C@H]1[C@@H](C(=O)N1CCCCCCC1)[C@]1(C(=O)Nc3ccc(C#CCCO)cc31)[C@H]2c1ccc(OCCO)cc1`, the composite z-score turned out to be 3.51 in assay [1]; 2.79 in [2]; 0.972 in assay [3]; 1.49 in [4]; 1.76 in assay [5]; 2.84 in [6]. For the same compound, the composite z-score was 1.35 in assay [7]; 3.33 in [9]; 2.53 in assay [10]; 1.56 in assay [11]; 5.06 in assay [15]; 1.6 in assay [17]. The composite z-score in assay [18] turned out to be 2.36; in assay [19] it was 1.01; in assay [20], 1.28. Further, the z-score was -0.409 (inactive) in assay [8]; 1.55 (inactive) in assay [12]; -0.0863 (inactive) in assay [13]; 3.73 (inactive) in [14]; 0.669 (inactive) in assay [16].
